The list is not random: actives were taken first. Their share in the collection is about 5.5%.
Gal4-VP16 FLuc: Gal4-VP16 reporter inhibition counter-screen. Drosophila S2 Gal4-VP16 UAS-luciferase, luminescence, 20 h. Potency, µM (titrated, usually from 53.6 µM), for the others: at the top dose activity, negative = inhibition, actives largely listed as inhibitors. 310,000 tested, 3.5% active. AID 2546;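 note: Gal4-VP16 expression switched on by copper sulfate through the metallothionein promoter; % is set by controls: 0 for no effect and ±100 for the full control effect; nearly all actives have a fitted effect of over 50% in size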
Mito fusion yeast: inhibitors of mitochondrial division or activators of mitochondrial fusion; 320,000 tested, 0.23% active; AID 485298; S. cerevisiae fusion-defective mutant growth rescue, CellTiterGlo 48 h; Potency, µM (doses to about 46.1 µM), without a hit: at the highest dose growth rescue (activation), actives largely listed as activators; note: % of control where 0% means no effect; nearly all actives have a fitted effect of over 45% in size
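Read-out: ATP-based luminescence (CellTiterGlo, 10 min ambient) reporting growth of fusion-defective ts yeast after 48 hours at 37C on glycerol/ethanol YPEG medium in the presence of compound.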
a7 integrin act: activators of alpha7 integrin expression for muscular dystrophy. alpha7betagal myoblasts, beta-gal FDG fluorescence, 48 h. Potency, µM (highest dose often 38.3 µM), inactives show at the highest dose activation, most hits filed as activators. 350,000 tested, 0.064% active. AID 624291;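 note: 100% = response of the positive control SU9516; nearly all actives have a fitted effect of over 60% in size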
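Alpha7betagal+/- myoblasts (passage 13) were plated 16-24 hr, then exposed to compounds (1:260 dilution of DMSO stock) for 48 hours at 37C. After MPER lysis, β-galactosidase reporter activity was read as FDG fluorescence (ex 480/em 540) after 30 minutes.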
uPA generation: inhibitors of cell surface uPA generation; AID 540303; Potency, µM (highest dose often 38.3 µM), without a hit: top-dose activity change, negative = inhibition, hits mostly inhibitors; 330,000 tested, 0.31% active; cell surface uPA generation assay, qHTS; active = well fitted inhibition curve with a large enough effect; inconclusive = small, poorly fitted or top-dose-only effect; inactive = no such curve, though single readings can be large or run the other way; tested in mouse RAW 264.7 cells; note: % is set by controls: 0 for no effect and ±100 for the full control effect; nearly all actives have a fitted effect of over 55% in size
RORgamma inh: ROR gamma (mouse) transcription inhibition | P51450 | Drosophila S2 Gal4-RORgamma UAS-luciferase reporter, 20 h | Potency, µM (doses to about 53.6 µM), inactives show at the top dose activity change, negative = inhibition, hits mostly inhibitors | 310,000 tested, 5.4% active; note: % is set by controls: 0 for no effect and ±100 for the full control effect; nearly all actives have a fitted effect of over 60% in size
Target sequence (P51450 whole entry, looked up, the tested form may be a part): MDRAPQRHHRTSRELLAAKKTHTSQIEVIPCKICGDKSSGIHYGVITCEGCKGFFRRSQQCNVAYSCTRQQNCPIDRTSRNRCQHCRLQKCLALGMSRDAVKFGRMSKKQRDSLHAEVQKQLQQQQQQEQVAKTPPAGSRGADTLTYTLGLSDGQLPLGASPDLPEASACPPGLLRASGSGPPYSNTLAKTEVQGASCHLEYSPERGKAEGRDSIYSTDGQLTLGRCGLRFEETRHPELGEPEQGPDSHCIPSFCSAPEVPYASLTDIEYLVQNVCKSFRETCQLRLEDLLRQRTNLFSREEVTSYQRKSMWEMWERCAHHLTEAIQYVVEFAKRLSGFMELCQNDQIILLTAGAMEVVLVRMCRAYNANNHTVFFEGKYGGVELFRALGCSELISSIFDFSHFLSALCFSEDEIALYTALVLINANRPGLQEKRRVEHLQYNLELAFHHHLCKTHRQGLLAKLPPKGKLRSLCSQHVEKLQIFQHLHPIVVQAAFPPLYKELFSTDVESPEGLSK
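A Gal4/UAS one-hybrid system in insect cells: metallothionein-promoter Gal4–ROR gamma fusion plus Photinus luciferase reporter. Copper sulfate 700 uM final, 20 hr ambient incubation, luminescent detection after 10 min with reagent.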
Chronic BCR inh: blocks chronic active B-cell receptor signaling; ABC-DLBCL IkBa-CBG/CBR reporter, luminescence ratio, 4 h; 340,000 tested, 0.05% active; Potency, µM (doses to about 46.1 µM), inactives show at the top dose activity change, negative = inhibition, actives largely listed as inhibitors; AID 493014; active = well fitted inhibition curve with a large enough effect in the signal ratio, with a control signal flat, not every such curve was filed as active; inconclusive = small, poorly fitted or top-dose-only effect, or effect the other way, or a change in a side signal; the % refers to the signal ratio;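 note: plate controls were basal doxycycline-induced cells for no effect and cells given 10 µM MG132 for full effect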
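Cell line TMD8 (human ABC DLBCL), stably expressing tet-inducible CBG68-IkBa fusion and CBR; IMDM/0.5% FBS; cpd up to 46 uM; dox induction, 4 h, 37C/5% CO2; dual luminescence; green/red ratio; MG132 control.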
Starred values were filed as active, the others as inactive; ? = inconclusive; . = no result given; [ ] = another dose, or the depositor's remark. Unless noted, calls come from the whole dose curve; as a rule, active = well fitted curve in the direction sought with a large enough effect; inconclusive = small, poorly fitted or top-dose-only effect, or another doubt; inactive = no such curve, though single readings can be large; an effect the other way counts as inactive or inconclusive. Potency is the fitted concentration of half-maximal effect.

SMILES	Gal4-VP16 FLuc	Mito fusion yeast	a7 integrin act	uPA generation	RORgamma inh	Chronic BCR inh
FC(F)(F)c1cccc(NC(=S)Nc2ccc(Cl)cc2Cl)c1	-25%	-12%	-16%	7%	?	4%
Cc1ccc(S(=O)(=O)N2CCOCC2)cc1C(=O)OCC(=O)Nc1ccc2[nH]c(=O)[nH]c2c1	.	-2%	18%	5%	.	6%
CCc1nnc(NC(=O)CSc2ncc(-c3ccccc3)n2C)s1	?	5%	49%	0%	11µM*	?
CCOC(=O)C1=C(O)c2ccccc2C(=O)/C1=C\c1ccc(CC)cc1	-1%[0.365 µM]	11%	-16%	.	4.5µM*	?
Cc1ccsc1C1Nc2ccccc2C(=O)N1O (stereo unspecified)	?	4%	-16%	-3%	16µM*	4%
CC1CC(C)(C)NC(=S)N1CC(=O)N1CCN(Cc2ccc3c(c2)OCO3)CC1 (stereo unspecified)	2%	4%	19%	6%	-19%	-1%
O=c1c2ccccc2nnn1CSc1nc2ccccc2c(=O)n1CCCO	-12%	-2%	-52%	-1%	10µM*	6%
C/C(=N\NC(=O)COc1ccccc1)c1ccc(O)cc1	-21%	-10%	7%	-6%	-1%	2%
CCNC(=S)N/N=C1\C(=O)c2cccc3cccc1c23	4.5µM*	-4%	-11%	-2%	3.2µM*	?
CCCCn1c(=N)n(CC(=O)c2ccc([N+](=O)[O-])cc2)c2ccccc21	-17%	16%	.	.	1.3µM*	?
CCCCN(c1nc2ccccc2nc1Cl)S(=O)(=O)c1ccc(C)cc1	2.5µM*	-31%	-10%	-17%	-35%	3%
COc1ccc(C(=O)Nc2ccccc2C(N)=O)cc1	-18%	-2%	4%[7.66 µM]	.	-20%	?
O=C(/C=C/c1ccc(O)cc1)OC[C@H]1O[C@@H](Oc2c(-c3ccc(O)cc3)oc3cc(O)cc(O)c3c2=O)[C@H](O)[C@@H](O)[C@@H]1O	2%	.	.	.	7%	.
CC(C)Oc1cccc(C(=O)NC(=S)Nc2ccc3c4c(cccc24)CC3)c1	?	-10%	-28%	9%	11µM*	-17%
CCNc1nc(=S)nc(NCc2ccccc2)[nH]1	7.1µM*	0%	.	.	3.2µM*	5%
Cc1ccnc(NC(=O)CNC(=O)c2cccs2)c1	.	0%	-29%	6%	.	6%
O=c1ccn(C2OC(COP(=O)(O)OC3C(CO)OC(n4ccc(=O)[nH]c4=O)C3O)C(O)C2O)c(=O)[nH]1 (stereo unspecified)	0%	.	.	.	6%	.
Cc1ccc2nc(-c3ccccc3O)c(Nc3ccc4c(c3)OCCO4)n2c1	-23%	23%	-42%	4%	18µM*	?
Cc1ccc(SC(=O)c2c(C)noc2-c2cc(C)on2)cc1	?	0%	?	-8%	?	?
S=c1[nH]nc(COc2ccc3c(c2)OCO3)n1-c1ccccc1	11µM*	5%	6%	-5%	3.5µM*	?
Cc1cccc(C)c1NC(=O)CNC(=O)c1ccc(COc2ccccc2)o1	.	-4%	-15%	5%	.	-3%
O=C(CCS(=O)(=O)c1ccc(F)cc1)Nc1nccs1	.	.	-41%	.	.	.
Cc1ccc(Cn2c(SCC(=O)N3CC(=O)Nc4ccccc43)nc3ccccc3c2=O)cc1	?	4%	27%	-5%	1.6µM*	21%
Cc1nn2c(NCc3ccccn3)cc(C(C)C)nc2c1-c1ccccc1	0.63µM*	-19%	-60%	-5%	0.089µM*	-2%
C=CCCCCCCCCc1nc(SCC(=O)O)n[nH]1	0%	-3%	3%	1%	1%	?
SMILES	Gal4-VP16 FLuc	Mito fusion yeast	a7 integrin act	uPA generation	RORgamma inh	Chronic BCR inh
COc1ccc(C(=O)c2nccc3ccccc23)cc1	-1%	-2%	1%	3%	18%	-4%
N#CCCN(Cc1ccccc1)C(=S)Nc1ccccc1	4%	-2%	-18%	-5%	-41%	0%
N#Cc1ccsc1NC(=O)c1cccc(-n2cnnn2)c1	-14%	3%	20%	3%	?	6%
CN(C)c1ccc(/C=N/NC(=S)NCc2ccco2)cc1	5µM*	-4%	9%	2%	1.8µM*	-14%
O=C(Nc1ccc(Cc2ccncc2)cc1)C1CCC(N2C(=O)C3C4C=CC(C4)C3C2=O)CC1 (stereo unspecified)	?	-5%	-55%	6%	-42%	1%
COc1ccc(NC(=S)N/N=C2\CC(C)(C)Oc3ccc(OC)cc32)cc1	2µM*	-3%	20%	3%	1.4µM*	-13%
O=C(NCC(=O)N(c1cccnc1)C(C(=O)NC1CCCCC1)c1ccccc1F)c1ccco1 (stereo unspecified)	4%	-33%	6%	-1%	2%	1%
COc1ccc(OC(=O)/C=C/c2ccc([N+](=O)[O-])cc2)cc1	8.9µM*	-5%	4%	-8%	?	0%
COc1cc2c(cc1OC)CN(C(=O)c1cc(S(=O)(=O)N3CCOCC3)ccc1C)CC2	.	-4%	9%	-4%	.	9%
Cc1cc(-n2c(SCC(=O)Nc3ccc(Br)cc3)nc3n[nH]c(C)c3c2=N)ccc1Cl	20µM*	-9%	-46%	-1%	?	-6%
CCCCCCC(O)C/C=C/CCCCCCCC(=O)O (stereo unspecified)	-2%	.	.	.	5%	.
O=C(/C=C/c1ccc(Br)cc1)c1ccco1	11µM*	-1%	-33%	0%	?	?
CCOC(=O)c1c(NC(=O)c2ccc(S(=O)(=O)N(CC(C)C)CC(C)C)cc2)sc2c1CCN(CC)C2	.	.	.	.	.	8%
Cn1c(=O)c2c(-c3ccccc3)n(-n3cnnc3)cc2n(C)c1=O	?	1%	-29%	-15%	18µM*	?
Cc1ccccc1OCC(=O)N/N=C/c1cccn1C	0%	4%	14%	2%	8.9µM*	-8%
CCCN1C(=O)C(=O)c2cc(Cl)ccc21	.	.	-44%	5.6µM*	.	?
CCCCC(C)(O)C/C=C/[C@H]1[C@H](O)CC(=O)[C@@H]1CCCCCCC(=O)O (stereo partly specified)	-15%	.	.	.	-14%	.
COc1ccccc1/C=C/C=N/NC(=O)Cc1cccs1	?	-1%	-6%	13%	10µM*	?
C/C(=N\Nc1nc(C)cc(C)n1)c1ccc(C)o1	10µM*	-9%	2%	3%	7.1µM*	12%
CCOC(=O)C/C(N)=N/NC(=O)c1ccc(Cl)cc1Cl	?	?	8%	0%	7.9µM*	-10%
CN(C)c1ccc(-c2ccc(C3C4C=CCCC4(C)C(=O)N3Cc3ccccc3)c(F)c2)cc1 (stereo unspecified)	-8%	.	.	.	19%	.
